Experiments:
Test in all cases: PBM binding z-score (relative to random genomic background probes); higher = stronger binding; sequences stand for … in GC…GCGATTGACAGCGTAGAATGAAGG
[1] = tested on: PPARg:RXRa DBDmut IVT, anti-RXR (DBD mutation: RXRa K156A/R161A, NR concentration 270 nM, RXRa partner concentration 90 nM)
Procedure, shortened: (§1)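 Scanned fluorescence from custom Agilent 4×180K protein-binding microarrays was regression-normalized. Binding z-scores use random background probes as reference. Ligand-free nuclear receptor dimers were incubated on the arrays for 1 h and detected with antibodies against each partner (one per run).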

[2] = tested on: PPARg:RXRa IVT, anti-PPARg (NR concentration 270 nM, RXRa partner concentration 90 nM)
Procedure, shortened: as §1

[3] = tested on: PPARg DBDmut:RXRa IVT, anti-PPARg (DBD mutation: PPARg1 K132A/R137A, NR concentration 270 nM, RXRa partner concentration 90 nM)
Procedure, shortened: as §1

[4] = tested on: PPARg DBDmut IVT, anti-PPARg (DBD mutation: PPARg1 K132A/R137A, NR concentration 270 nM)
Procedure, shortened: as §1

[5] = tested on: PPARg homodimer (NR concentration 180 nM)
Procedure, shortened: as §1

[6] = tested on: PXR:RXRa (NR concentration 270 nM, RXRa partner concentration 90 nM)
Procedure, shortened: as §1

[7] = tested on: PXR homodimer (NR concentration 270 nM)
Procedure, shortened: as §1

[8] = tested on: RARa:RXR (NR concentration 270 nM, RXRa partner concentration 90 nM)
Procedure, shortened: as §1

[9] = tested on: RARa homodimer (NR concentration 270 nM)
Procedure, shortened: as §1

[10] = tested on: RARb:RXRa (NR concentration 270 nM, RXRa partner concentration 90 nM)
Procedure, shortened: as §1

[11] = tested on: RARb homodimer (NR concentration 270 nM)
Procedure, shortened: as §1

[12] = tested on: RARg:RXRa (NR concentration 270 nM, RXRa partner concentration 90 nM)
Procedure, shortened: as §1

[13] = tested on: RARg homodimer (NR concentration 270 nM)
Procedure, shortened: as §1

[14] = tested on: RXRa DBDmut IVT, anti-RXR (DBD mutation: RXRa K156A/R161A, NR concentration 90 nM)
Procedure, shortened: as §1

[15] = tested on: RXRa homodimer (NR concentration 180 nM)
Procedure, shortened: as §1

[16] = tested on: THRa:RXRa (NR concentration 90 nM, RXRa partner concentration 90 nM)
Procedure, shortened: as §1

[17] = tested on: THRa homodimer (NR concentration 90 nM)
Procedure, shortened: as §1

[18] = tested on: VDR homodimer (NR concentration 270 nM)
Procedure, shortened: as §1

Sequence	PBM binding z-score [1]	PBM binding z-score [2]	PBM binding z-score [3]	PBM binding z-score [4]	PBM binding z-score [5]	PBM binding z-score [6]	PBM binding z-score [7]	PBM binding z-score [8]	PBM binding z-score [9]	PBM binding z-score [10]	PBM binding z-score [11]	PBM binding z-score [12]	PBM binding z-score [13]	PBM binding z-score [14]	PBM binding z-score [15]	PBM binding z-score [16]	PBM binding z-score [17]	PBM binding z-score [18]
TCTAGCAGGCCAGAGGGTCACTCTAGAGGTACGG	0.721	0.95	-0.508	-0.98	0.476	1.24	-0.322	2.07	-0.492	2.27	2.57	2.42	1.97	0.248	2.34	1.4	-0.529	0.422
CAGCCTAGGTCAGGGCCTGTATAGGAGGAACGTT	1.45	1.31	-0.895	-1.4	0.134	0.236	-0.76	0.971	-1.2	3.33	2.38	2.68	3.88	-0.731	1.46	1.88	-0.108	-0.924
TCATATAGGTAAACAGGTGAACGTCCGTAAGTTA	5.34	5.19	1.47	1	1.69	1.09	0.569	1.4	1.29	0.977	0.948	0.887	0.712	1.31	1.28	1.12	0.353	0.243
AGAACGAGGTCAATGAGTTGATAGCACGGGTGGC	5.59	5.76	1.71	0.861	3.64	5.72	8.63	5.14	0.929	4.89	3.94	5.78	5.81	4.11	6.03	3.94	2.08	5.27
CCCAGCAGGCCAATCTGGGTCACTCAAGGCTTGA	3.08	4.97	-0.484	-1.45	0.339	1.31	-0.346	1.46	-0.731	1.63	2.53	1.29	1.5	-0.496	0.923	3.73	0.49	-0.172
ATCTCTAGGTAAAAGTTCAGTGCATCCCGAGGAT	1.88	3.85	0.957	1.05	1.6	2.28	2.08	1.69	1.4	2.36	2.59	1.85	1.81	0.951	1.49	1.43	0.48	2.21
TTACCAAGGTGAAAGGTCGTTGGTGCACGCCTTG	3.18	5.34	0.205	0.977	2.46	4.31	0.449	6.09	-0.639	3.31	2.87	4.49	1.81	0.82	6.07	3.48	0.937	1.86
CCTGCTAGGTCAGTGGTCAGCTAAAGCAGCTCGC	3.16	2.76	-1.08	-1.65	0.944	-0.0429	-0.667	0.509	-0.82	3.42	2.63	2.56	3.82	0.821	0.693	1.51	0.454	-0.319
ACTAGCAGGCCAAGTTTGGGTCACCCAAACAAAG	0.771	1.58	-0.22	-0.356	0.716	1.08	-0.637	1.89	-1.22	2.06	2.48	2.88	2.18	-0.623	1.45	2.96	1.36	0.196
TTTAGCAGGCCAGAGGGTCACTCAAGAGGTACGG	-0.256	1.03	-0.784	-1.27	0.57	1.55	-0.341	2.18	-0.62	2.05	2.65	2.51	2.02	-0.755	2.32	1.6	-0.313	0.332
AGAACGAGGGCTCGCTGAGTTGATAGCAGAGTAG	-0.0756	-0.495	-1.3	-0.699	-0.792	-0.724	-0.639	-0.678	-1.21	-0.365	-1.22	-0.312	-0.258	-0.292	-0.132	-0.509	-0.958	-0.176
GGAACGAGGGCAAGTTGATAGCCGAGTTTGATGG	3.6	2.74	-0.528	-0.707	0.106	0.822	0.247	0.442	-0.485	2.88	1.56	1.84	2.12	2.37	0.956	1.22	-0.266	1.92
ACTAGCAGGCCAAGTTTTGGTCACTCAAACAAAG	0.635	0.635	-0.425	-0.348	-0.321	-0.259	-0.809	0.113	-0.612	0.742	0.74	0.448	0.546	-0.286	-0.0235	0.0291	-0.326	-0.447
AACTCTAGGTAAGACTCAGTTCAGTGAAGAACGC	1.6	0.848	0.278	-0.04	0.345	0.534	0.651	0.155	0.797	0.272	0.462	-0.177	0.0668	0.487	-0.128	0.636	0.228	1.15
CCGACTGGGGCAAGGTTACCATAACGCACAGCCA	3.29	3.67	-0.449	-0.891	0.674	0.267	-0.266	0.99	0.394	1.75	1.33	1.31	1.39	-0.473	1.34	1.33	0.342	-0.0373
TAGCCTAGGTCATGCGGGCCAGTTTAGTGTCGGC	2.01	2.55	-0.215	-0.754	0.303	1.59	-0.464	2.22	-0.83	3.45	3.03	3.96	4.73	0.93	3.2	3.02	1.07	0.95

Sequence	PBM binding z-score [1]	PBM binding z-score [2]	PBM binding z-score [3]	PBM binding z-score [4]	PBM binding z-score [5]	PBM binding z-score [6]	PBM binding z-score [7]	PBM binding z-score [8]	PBM binding z-score [9]	PBM binding z-score [10]	PBM binding z-score [11]	PBM binding z-score [12]	PBM binding z-score [13]	PBM binding z-score [14]	PBM binding z-score [15]	PBM binding z-score [16]	PBM binding z-score [17]	PBM binding z-score [18]
CCTAGCAGGCCAGGGTCACTCAGGCATTTCGCTT	-0.00567	0.705	-1.33	-1.04	0.362	2.21	-0.351	2.78	-0.431	2.47	2.73	2.77	2.03	0.226	3.07	2.58	0.878	1.07
GCTGCTAGGTCAACTCATGGTCAGCTAAAGCTCG	4.52	4.36	-0.224	0.163	1.2	1.83	-0.544	2.76	0.409	4.46	3.69	5.16	5.42	1.45	2.86	3.17	1.15	0.269
CCAGACCGGTGAAAGGTAACTCAGTCTGGTACGC	-0.315	1.07	-1.56	-0.816	0.901	0.218	-0.239	0.267	-0.377	0.477	0.414	0.36	-0.096	-0.727	0.696	0.429	-0.178	-0.186
GCAAGCAGGCCATTTGGGTCACTCAATGACGGGC	1.67	2.35	-0.319	-0.988	0.0293	0.422	0.0274	0.6	-0.747	1.33	1.76	0.948	1.18	-0.0801	0.769	1.79	0.53	0.402
TTACCAAGGTGCAAGGTCGTTGATGCACGCCTTG	-0.0401	1.05	-0.472	-0.179	0.87	1.16	0.648	1.13	-0.653	1.22	1.21	0.66	0.411	1.33	1.54	1.62	0.68	2.9
ATCTCTAGGTAACCAAGTTCAGTGACTGCCGAAC	4.09	2.78	0.981	0.674	1.09	2.14	2.22	0.968	1.12	1.14	1.39	0.744	0.871	1.24	0.577	1.46	1.03	2.9
TGAATTAGGTTATAAGATCAGGGAACGTTGCAAA	5.05	4.53	1.08	1.15	1.14	-0.000172	0.301	-0.0809	1.34	0.576	-0.204	0.498	0.508	-0.196	0.503	0.533	0.0659	0.321
ATCTCTAGGTAACCAAGTTGAGTGAATGCCGAAC	3.51	2.64	0.787	1.26	0.031	-0.00792	0.194	0.144	0.0193	0.243	0.229	-0.0592	0.11	0.0229	0.0959	0.852	0.635	0.254
AGAATGAGGTTATACGTCGATCAGGGAAGAAAGT	2.6	2.09	0.671	0.354	0.876	0.925	0.396	1.51	0.313	1.34	0.644	1.73	0.993	1.69	2.07	2.01	0.495	0.866
CCGACTGGGGCAAAGGTTACCAGACTCAGTACGA	4.51	5.88	-0.692	-1.09	0.726	2.48	-0.264	3.64	-0.558	2.66	2.19	3.65	1.61	-0.175	3.93	1.73	-0.362	0.000123
TGAATGAGGTTATAAGATCAGGAAACGTTGCAAA	0.583	1.52	0.845	1.12	0.661	0.789	0.0316	1.46	0.238	1.15	0.0307	1.61	0.861	0.926	2.21	1.77	-0.0709	0.225
ATCGAAAGGTGGTGAGGTGAGTATACAGAAAGGC	-0.246	0.807	0.968	1.51	0.911	0.257	0.574	0.614	0.646	0.849	1.13	0.717	0.846	-0.654	0.748	1.8	1.23	0.366
AGAATGAGGTTATTAAGATCAGAGAATTGCGGTC	3.17	2.63	0.323	0.23	0.951	1	0.488	1.2	0.79	1.16	0.575	1.21	0.933	1.88	1.7	2.06	0.584	1.11
CGTCCAAGGTCAGCAGGTCAGGGAAAGCGACGTG	3.07	3.53	-0.625	-0.856	4.09	3.83	0.492	5.33	1.3	5.27	5.01	6.64	7.24	2.62	5.64	3.84	2.59	1.53
ACTAGCAGCCCAAGGGTCACTCAAGATTAGTCCG	-0.509	1.13	-0.437	-0.614	1.34	2.97	0.208	3.58	0.48	3.27	3.74	3.55	3.23	0.283	3.67	2.45	0.307	0.863

— the supplement of paper PMC6555819
